In PubChem BioAssay (NCI) one finds growth inhibition data, which are given here for 10 compounds.

The panel holds about 79,000 compounds, 15% with a hit somewhere; the sample as a whole holds those more often. A number with no mark means an inactive call. Calls of active or inactive are those of the source. No stated cut-off is given here; in the data, active means growth inhibition above about 70%; inactive means the rest.

The nature of experiment [1]: NCI Yeast Anticancer Drug Screen. Data for the rad50 strain (AID 155).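 Further: 0% = growth of vehicle-only cultures of the same strain.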 The settings on record: S. cerevisiae rad50 strain growth inhibition, hits give high values. In a few lines: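 Yeast carrying a defined DNA repair defect were exposed to test compounds, and growth was compared with vehicle-treated controls to give percent inhibition.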
Experiment [2] in a line: NCI Yeast Anticancer Drug Screen. Data for the mec2-1 strain (AID 157). The settings on record: S. cerevisiae mec2-1 strain, hits give high values. In a few lines: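 Using mec2-1 yeast: add compound, measure growth, express inhibition versus vehicle-treated cultures.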
The nature of experiment [3]: NCI Yeast Anticancer Drug Screen. Data for the sgs1 mgt1 strain (AID 161).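 Further: 0% = growth of cultures given vehicle only.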 The settings on record: S. cerevisiae sgs1 mgt1 strain, hits give high values. In a few lines:
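Growth of a repair-deficient yeast mutant was monitored after compound treatment and expressed as inhibition relative to vehicle-treated cultures.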

Experiment [4] can be described thus: NCI Yeast Anticancer Drug Screen. Data for the cln2 rad14 strain (AID 165).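 Further: 0% = growth equal to vehicle treated cultures.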 As to conditions: S. cerevisiae cln2 rad14 strain, hits give high values. In a few lines:
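Yeast strain cln2 rad14, bearing defects in cell cycle control and DNA repair, serves as the test system; values reflect growth inhibition compared with vehicle.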

Experiment [5] can be described thus: NCI Yeast Anticancer Drug Screen. Data for the bub3 strain (AID 167). The settings on record: S. cerevisiae bub3 mutant strain, hits give high values. In a few lines: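 Compounds were applied to a genetically altered yeast strain carrying a cell-cycle control defect. Growth inhibition was scored against vehicle-treated controls.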
A short description of experiment [6]: NCI Yeast Anticancer Drug Screen. Data for the mlh1 rad18 strain (AID 175). As to conditions: S. cerevisiae mlh1 rad18 strain growth inhibition, hits give high values. In a few lines:
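Steps: expose repair-defective yeast to compound; measure growth; express inhibition against vehicle-treated controls.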

[7] abbreviates: at 5.0 µM (retest, dose inferred, filed as 0.5).
Where [8] appears, read: at 50.0 µM (retest, dose inferred, filed as 5.0).

Consider `CCCCNc1ccc(-c2c(N)nc(N)nc2CC)cc1[N+](=O)[O-]`, for which the growth inhibition was -7% in experiment [1] (setting [7]); 0% in experiment [1] (setting [8]); 62.4% in experiment [1] (at 50.0 µM); -16% in experiment [2] (setting [7]); 2% in experiment [2] (setting [8]); 17.6% in experiment [2] (at 50.0 µM). The growth inhibition in experiment [3] (setting [7]) was -9%; in experiment [3] (setting [8]) it was 15%; in experiment [3] (at 50.0 µM), 57%; in experiment [4] (setting [7]) it was -34%; in experiment [4] (setting [8]) it was 8%; in experiment [4] (at 50.0 µM), 27.1%. Also, the growth inhibition was -4% in experiment [5] (setting [7]); -1% in experiment [5] (setting [8]); -0.35% in experiment [5] (at 50.0 µM); -9% in experiment [6] (setting [7]); -16% in experiment [6] (setting [8]); 62.8% in experiment [6] (at 50.0 µM).

On to `CC(NNC(=S)N1CCCC1)c1ccccn1` (stereo not given), for which the growth inhibition in experiment [1] (setting [7]) was 63%; in experiment [1] (setting [8]), 97% (active); in experiment [1] (at 50.0 µM), 98.8% (active); in experiment [2] (setting [7]) it was 52%; in experiment [2] (setting [8]), 98% (active); in experiment [2] (at 50.0 µM), 98.7% (active). For the same compound, the growth inhibition was 63% in experiment [3] (setting [7]); 98% (active) in experiment [3] (setting [8]); 98.9% (active) in experiment [3] (at 50.0 µM); 48% in experiment [4] (setting [7]); 98% (active) in experiment [4] (setting [8]); 99% (active) in experiment [4] (at 50.0 µM). Moreover, the growth inhibition was 53% in experiment [5] (setting [7]); 98% (active) in experiment [5] (setting [8]); 99.2% (active) in experiment [5] (at 50.0 µM); 60% in experiment [6] (setting [7]); 98% (active) in experiment [6] (setting [8]); 98.8% (active) in experiment [6] (at 50.0 µM).

Regarding `CCN(CC)CC(O)c1c(-c2ccccc2)c(-c2ccccc2)c2n1CCC2` (stereo not given), the growth inhibition is -4% in experiment [1] (setting [7]); 92% (active) in experiment [1] (setting [8]); 93.7% (active) in experiment [1] (at 50.0 µM); -3% in experiment [2] (setting [7]); 96% (active) in experiment [2] (setting [8]); 32% in experiment [2] (at 50.0 µM). Moreover, the growth inhibition in experiment [3] (setting [7]) is -2%; in experiment [3] (setting [8]) it was 83% (active); in experiment [3] (at 50.0 µM), 56.7%; in experiment [4] (setting [7]) it was -11%; in experiment [4] (setting [8]), 17%; in experiment [4] (at 50.0 µM), -4.75%. Moreover, the growth inhibition in experiment [5] (setting [7]) is -3%; in experiment [5] (setting [8]) it was 90% (active); in experiment [5] (at 50.0 µM), 92.6% (active); in experiment [6] (setting [7]), -9%; in experiment [6] (setting [8]), 92% (active); in experiment [6] (at 50.0 µM), 47.6%.

Turning to `O=C1C(Cl)=C(Nc2ccc(S(=O)(=O)O)cc2)C(=O)c2ccccc21`, the growth inhibition in experiment [1] (setting [7]) is 23%; in experiment [1] (setting [8]), 99% (active); in experiment [1] (at 50.0 µM), 99.5% (active); in experiment [2] (setting [7]), 33%; in experiment [2] (setting [8]) it was 100% (active); in experiment [2] (at 50.0 µM), 99.6% (active). Moreover, the growth inhibition was 35% in experiment [3] (setting [7]); 100% (active) in experiment [3] (setting [8]); 99.6% (active) in experiment [3] (at 50.0 µM); 12% in experiment [4] (setting [7]); 99% (active) in experiment [4] (setting [8]); 99.3% (active) in experiment [4] (at 50.0 µM). Also, the growth inhibition in experiment [5] (setting [7]) was 74% (active); in experiment [5] (setting [8]), 99% (active); in experiment [5] (at 50.0 µM), 99.5% (active); in experiment [6] (setting [7]) it was 26%; in experiment [6] (setting [8]), 99% (active); in experiment [6] (at 50.0 µM), 99.4% (active).

With `CCOC(CN(C)C(=O)Nc1ccc(Cl)c(Cl)c1)OCC`, the growth inhibition in experiment [1] (setting [7]) is -31%; in experiment [1] (setting [8]), 52%; in experiment [1] (at 50.0 µM) it was 63.7%; in experiment [2] (setting [7]), 2%; in experiment [2] (setting [8]), 61%; in experiment [2] (at 50.0 µM), 32.7%. The growth inhibition in experiment [3] (setting [7]) is -15%; in experiment [3] (setting [8]) it was 56%; in experiment [3] (at 50.0 µM) it was 58.6%; in experiment [4] (setting [7]), -17%; in experiment [4] (setting [8]), 45%; in experiment [4] (at 50.0 µM), 67.8%. In addition, the growth inhibition in experiment [5] (setting [7]) was -26%; in experiment [5] (setting [8]) it was 71% (active); in experiment [5] (at 50.0 µM) it was 54.9%; in experiment [6] (setting [7]), -25%; in experiment [6] (setting [8]), 84% (active); in experiment [6] (at 50.0 µM), 38.7%.

As for `Cc1ccc(S(=O)(=O)N/N=C/c2cc(I)cc([N+](=O)[O-])c2O)cc1`, the growth inhibition in experiment [1] (setting [7]) is 17%; in experiment [1] (setting [8]), 91% (active); in experiment [1] (at 50.0 µM), 89.3% (active); in experiment [2] (setting [7]), 13%; in experiment [2] (setting [8]) it was 92% (active); in experiment [2] (at 50.0 µM), 95.8% (active). In addition, the growth inhibition is 23% in experiment [3] (setting [7]); 93% (active) in experiment [3] (setting [8]); 97.7% (active) in experiment [3] (at 50.0 µM); 9% in experiment [4] (setting [7]); 94% (active) in experiment [4] (setting [8]); 91.3% (active) in experiment [4] (at 50.0 µM). The growth inhibition in experiment [5] (setting [7]) is 8%; in experiment [5] (setting [8]), 97% (active); in experiment [5] (at 50.0 µM), 88.8% (active); in experiment [6] (setting [7]), 21%; in experiment [6] (setting [8]), 94% (active); in experiment [6] (at 50.0 µM), 96.5% (active).

Turning to `CC1=CC(=O)[C@@H](O)[C@]2(C)[C@H]3[C@@]4(O)OC[C@]35[C@H]([C@@H](C)[C@H]4O)[C@@H](OC(=O)C(C)(C)CO)C(=O)O[C@@H]5C[C@@H]12`, the growth inhibition was 10% in experiment [1] (setting [7]); 44% in experiment [1] (setting [8]); 90.7% (active) in experiment [1] (at 50.0 µM); 15% in experiment [2] (setting [7]); 45% in experiment [2] (setting [8]); 90.8% (active) in experiment [2] (at 50.0 µM). Besides, the growth inhibition was 6% in experiment [3] (setting [7]); 40% in experiment [3] (setting [8]); 88.3% (active) in experiment [3] (at 50.0 µM); 17% in experiment [4] (setting [7]); 51% in experiment [4] (setting [8]); 90.5% (active) in experiment [4] (at 50.0 µM). The growth inhibition is 6% in experiment [5] (setting [7]); 39% in experiment [5] (setting [8]); 92.2% (active) in experiment [5] (at 50.0 µM); 6% in experiment [6] (setting [7]); 51% in experiment [6] (setting [8]); -7.05% in experiment [6] (at 50.0 µM).

Take `CO[C@H]1CC[C@@]2(C)C(=CC[C@H]3[C@@H]4C[C@H](OC(C)=O)C[C@@]4(C)CC[C@@H]32)C1`: the growth inhibition is 4% in experiment [1] (setting [7]); 43% in experiment [1] (setting [8]); 26.4% in experiment [1] (at 50.0 µM); 2% in experiment [2] (setting [7]); 26% in experiment [2] (setting [8]); 17.8% in experiment [2] (at 50.0 µM). Further, the growth inhibition in experiment [3] (setting [7]) was 1%; in experiment [3] (setting [8]), 24%; in experiment [3] (at 50.0 µM), 38.3%; in experiment [4] (setting [7]), 2%; in experiment [4] (setting [8]) it was 28%; in experiment [4] (at 50.0 µM), 86.7% (active). Further, the growth inhibition was 1% in experiment [5] (setting [7]); 19% in experiment [5] (setting [8]); 13.3% in experiment [5] (at 50.0 µM); 0% in experiment [6] (setting [7]); 23% in experiment [6] (setting [8]); 34.9% in experiment [6] (at 50.0 µM).

On to `COc1ccc(C(c2cc3c(cc2O)OCO3)N2CCCC2)c(OC)c1` (stereo not given), for which the growth inhibition in experiment [1] (setting [7]) was 10%; in experiment [1] (setting [8]) it was 96% (active); in experiment [1] (at 50.0 µM) it was 98.5% (active); in experiment [2] (setting [7]) it was 0%; in experiment [2] (setting [8]) it was 97% (active); in experiment [2] (at 50.0 µM), 98.2% (active). The growth inhibition was 0% in experiment [3] (setting [7]); 97% (active) in experiment [3] (setting [8]); 98.8% (active) in experiment [3] (at 50.0 µM); -15% in experiment [4] (setting [7]); 76% (active) in experiment [4] (setting [8]); 61.2% in experiment [4] (at 50.0 µM). Also, the growth inhibition in experiment [5] (setting [7]) was 5%; in experiment [5] (setting [8]), 99% (active); in experiment [5] (at 50.0 µM), 97.8% (active); in experiment [6] (setting [7]), -3%; in experiment [6] (setting [8]), 97% (active); in experiment [6] (at 50.0 µM), 96% (active).

For `CN(Cc1cnc2nc(N[Si](C)(C)C)nc(N[Si](C)(C)C)c2n1)c1ccc(C(=O)NC(CCC(=O)O[Si](C)(C)C)C(=O)O[Si](C)(C)C)cc1` (stereo not given), the growth inhibition was 19% in experiment [1] (setting [7]); 89% (active) in experiment [1] (setting [8]); 91% (active) in experiment [1] (at 50.0 µM); 66% in experiment [2] (setting [7]); 97% (active) in experiment [2] (setting [8]); 98.3% (active) in experiment [2] (at 50.0 µM). Also, the growth inhibition in experiment [3] (setting [7]) was 2%; in experiment [3] (setting [8]), 72% (active); in experiment [3] (at 50.0 µM) it was 64.7%; in experiment [4] (setting [7]), -8%; in experiment [4] (setting [8]), 47%; in experiment [4] (at 50.0 µM), 26%. Moreover, the growth inhibition in experiment [5] (setting [7]) was -4%; in experiment [5] (setting [8]) it was 90% (active); in experiment [5] (at 50.0 µM) it was 69.7%; in experiment [6] (setting [7]), 15%; in experiment [6] (setting [8]), 81% (active); in experiment [6] (at 50.0 µM), 60.6%.
